{
  "source": "paper PMC12136788",
  "binders": {"B1": {"name": "ENSG00000198589:be:win_3501|CDS|ENSG00000198589|bound_else_gene|NA|bound_elsewhere_windowed (ssRNA)", "RNA": "GGGAGUUCUACAGUCCGACGAUCUGAUACUGAAACUCAAGAUUCUAAAGAUUCUGGAAUUCAGACUAUGACAGCAUCAGGGUCUUCAGCUAUGUCACCAGAAACUACUGUUUCCCAAAUAGCUGUAGAAUCAGACCUUGGUCACAACAGAGGAUUGAGCAUCA"}, "B2": {"name": "chr5:136975339:136975545:-|3pUTR|ENSG00000152377|msi1|total|mutant (ssRNA)", "RNA": "GGGAGUUCUACAGUCCGACGAUCAGAGCCCAUCAAAUCCUGAGUGUCAGUUUGUUGUCCCUAUUGCCGAUGAAACCGUGAUGCCGCAAAAACCCCGUAAAUUCUGAAUGCUUUUCCACGCCGACUUAUCUGGAAUGUGAACACCAACAGAGGAUUGAGCAUCA"}, "B3": {"name": "chr3:124966548:124966651:-|3pUTR|ENSG00000173706|unk|total|mutant (ssRNA)", "RNA": "GGGAGUUCUACAGUCCGACGAUCAGGAAGAAUGCAAAGUUCAGUAUUUCAAUACUUUGUAUUUUACUUGAAAUUACCCUCCGCCGCAUCUUUUUUUUCCUGUCUGAAAGCUUUUGUGUGGAUGAGAAGGGACAUUUCAUUUCCCAACAGAGGAUUGAGCAUCA"}, "B4": {"name": "ENSG00000124766:be:win_801|CDS|ENSG00000124766|bound_else_gene|NA|bound_elsewhere_windowed (ssRNA)", "RNA": "GGGAGUUCUACAGUCCGACGAUCCUCGGCCUCCGCCUCCUCGGCAGCCUCGGCCUCCGCAGCGCUCGCGGCCCCGGGCAAGCACCUGGCGGAGAAGAAGGUGAAGCGCGUCUACCUGUUCGGCGGCCUGGGCACGUCGUCGUCCAACAGAGGAUUGAGCAUCA"}, "B5": {"name": "ENSG00000101945:stop:overlap|stop_codon|ENSG00000101945|stop_codon|NA|stop_codon (ssRNA)", "RNA": "GGGAGUUCUACAGUCCGACGAUCAGAAGCGGGUCCGUAUUGAAUGCAAGUGUGGGACUGAGUCCUGCCGCAAAUACCUCUUCUAGCCCUUAGAAGUCUGAGGCCAGACUGACUGAGGGGGCCUGAAGCUACAUGCACCUCCCCCAACAGAGGAUUGAGCAUCA"}, "B6": {"name": "chr12:24812577:24812678:-|3pUTR|ENSG00000060982|msi1|FALSE|unique (ssRNA)", "RNA": "GGGAGUUCUACAGUCCGACGAUCAUCCAAAGGAGCUUUUUCCUUAUUCUGUCAAGCAUUGAGAUCUUCUUCAGCUUUCAAUGUAGUUGCUAAAUACAAAUAAUGCUACUAGGUAGUGACUAAAUAUAGCAAACACUUCAUCAGCAACAGAGGAUUGAGCAUCA"}, "B7": {"name": "chr10:22535117:22535218:-|3pUTR|ENSG00000150867|unk|FALSE|unique (ssRNA)", "RNA": "GGGAGUUCUACAGUCCGACGAUCAAGGUACACAUACAUUAUUUGAGUAACUGUUUCCUUGGGGGCCAAUCUGUGUAUGCUUUUAGAAGUUUACAGAAUGCUUUUAUUUUUGUCUAUAACAAACAGUCUGUCAUUUAUUUCUGUCAACAGAGGAUUGAGCAUCA"}, "B8": {"name": "chr9:76611375:76614569:-|three_prime_utr|ENSG00000106772|control|control|control (ssRNA)", "RNA": "GGGAGUUCUACAGUCCGACGAUCAUGUUACCUUUUUCCACUUUGCACUACCUGGUGCCAUUCUAAAUUUCUAAGGGGAAAAAUAGAAAGUUUGUUUACUCUUAAGAUAUUUUAUGAAAUUGUGUGUACUUUCCUAUUUUGCCACAACAGAGGAUUGAGCAUCA"}, "B9": {"name": "chr12:131960804:131960905:+|CDS|ENSG00000183495|unk|total|mutant (ssRNA)", "RNA": "GGGAGUUCUACAGUCCGACGAUCCCCUCAGCAAGCCCGUCGGCACCCCAGUCUCCCAGUUAUCAAAUACAGCAGCUGAUGAACCGGAGCCCUGCAACCGGGCAGAACGUGAACAUCACCCUGCAGAGCGUGGGCCCUGUCGUCCAACAGAGGAUUGAGCAUCA"}, "B10": {"name": "chr1:154944474:154944574:-|3pUTR|ENSG00000163346|msi1_unk|FALSE|overlapping (ssRNA)", "RNA": "GGGAGUUCUACAGUCCGACGAUCUCGAGGCCCAGCACGAGGACUUACCCUGGGGUUUUGUUAGGUUUGGAAGCAGCUGUCCCUAGGGGGUGAAGUCCCCCCCCUUUUUUUUUUUACCCCUGCUUCUCCCACGGCUUCACCUCCCAACAGAGGAUUGAGCAUCA"}, "B11": {"name": "chr7:32869766:32869881:-|CDS|ENSG00000170852|unk|FALSE|bound_elsewhere (ssRNA)", "RNA": "GGGAGUUCUACAGUCCGACGAUCAUGUACUGUUAUUUUCCAAGGUCUGACUCAUGGGUAGAAAUGGCCAUGAGACAGACUAGUAGGUCCUUUGCUUCAGCUGCAGCUUUUGGUGAUAAAAUUUUCUAUAUUGGAGGGUUGCAUCAACAGAGGAUUGAGCAUCA"}, "B12": {"name": "chr2:42682433:42682535:+|CDS|ENSG00000057935|unk|FALSE|unique (ssRNA)", "RNA": "GGGAGUUCUACAGUCCGACGAUCUCACGCUAUGGAUACAUUGUAUAGACACAGCUAUGAUUUGAGCAGUGCCAUUAGUGUCUUAGUACCACUCGGAGGACCUGUUUUAUGCAGAGAUGAAAUGGAGGAAUGGUCAGCCUCUGACAACAGAGGAUUGAGCAUCA"}, "B13": {"name": "chr1:64832709:64832810:+|3pUTR|ENSG00000162437|msi1|total|mutant (ssRNA)", "RNA": "GGGAGUUCUACAGUCCGACGAUCACAGCCCGAAAGUUUAAGGUAAUUUCUAAGUAUACUACCUAUAAGUAACUGAUAAGAAUCCGGCAUCAUUCAGUGAUACCGCAGAUGACUAAUGGGUUUUUCAGGCCCUGCACUUCUCUUCAACAGAGGAUUGAGCAUCA"}, "B14": {"name": "chr7:16784014:16784129:+|3pUTR|ENSG00000106537|msi1_unk|total|mutant (ssRNA)", "RNA": "GGGAGUUCUACAGUCCGACGAUCGAUAAUUUACUUGCCGUCUUUUAUGAUUACACCAAUGUAUUCCCGAAACCGUUAUGUCUCCGGAAAUUGUGGUUUAAUUUUUGACUUUUACAGGUAAGUGCAAAGGAGAAGUGGUUUCAUCAACAGAGGAUUGAGCAUCA"}, "B15": {"name": "chr8:79641408:79641533:+|CDS|ENSG00000104435|unk|total|mutant (ssRNA)", "RNA": "GGGAGUUCUACAGUCCGACGAUCCCAGGCUUUUGAGCUGAUCUUGAAGCCACCAUCUCCUAUCUCAGAAGCCCCACGAACUUCCGCUUCUCCAAAGAAGAAAGACCUGUCCCUGGAGGAGAUCCAGAAGAAACUGGAGGCUGCCAACAGAGGAUUGAGCAUCA"}, "B16": {"name": "ENSG00000107863:be:win_6101|3pUTR|ENSG00000107863|bound_else_gene|NA|bound_elsewhere_windowed (ssRNA)", "RNA": "GGGAGUUCUACAGUCCGACGAUCGCAAGGUAUUUGUUGCAACUUACUACAUAGCAUAUACCCAAAAUCACUGAAGAAAAUCGCUGGCAUCAGUGUGCAGCAAAUUUGUUCUUUUGGUUUCAUCACUAACAAAAGUGCCUCAUCCAACAGAGGAUUGAGCAUCA"}, "B17": {"name": "chr14:102081487:102081564:-|3pUTR|ENSG00000080824|msi1_unk|FALSE|overlapping (ssRNA)", "RNA": "GGGAGUUCUACAGUCCGACGAUCGAAGAUAAGAUUUCUGUCUACUAAGUGAUGCUGUGAUACCUUAGGCACUAAAGCAGAGCUAGUAAUGCUUUUUGAGUUUCAUGUUGGUUUAUUUUCACAGAUUGGGGUAACGUGCACUGUCAACAGAGGAUUGAGCAUCA"}, "B18": {"name": "chr14:54957033:54957204:-|CDS|ENSG00000198554|control|control|control (ssRNA)", "RNA": "GGGAGUUCUACAGUCCGACGAUCGCACGUUCAACUAAUAUUUUAGACAAUAUGGGCAAAUCAUCCAAGAAAUCCACUGCACUUAGUCGAACUACAAAUAAUGAAAAGUCUCCCAUUAUAAAGCCUCUGAUUCCAAAGCCGAAGCAACAGAGGAUUGAGCAUCA"}, "B19": {"name": "chrX:55006554:55006655:+|CDS|ENSG00000169188|unk|FALSE|unique (ssRNA)", "RNA": "GGGAGUUCUACAGUCCGACGAUCAGGGCGCAAGUGGAUGGACAGCUUGCUCAGUAACUUGGGGUGCCAGUCUGCCUCUCAUGUAGGGCCCUUCAUCGAUAGCUACCGCUGCUUCCAACCAAAGCAGGAGGGGGCCUUCACCUGCAACAGAGGAUUGAGCAUCA"}, "B20": {"name": "chrX:112630647:112631419:-|three_prime_utr|ENSG00000182508|control|control|control (ssRNA)", "RNA": "GGGAGUUCUACAGUCCGACGAUCAGAAGAUUGGAGAGGGUGGGAAAGGGGAGGAGGGAGCCCUGAAAAGAGGUACUAAGGAUUAGGCCAUUUGUCAUCUGACUGUCAUUAGCAUAGCCUAGUGUUUGCAUGCUUUUUAAACUACAACAGAGGAUUGAGCAUCA"}, "B21": {"name": "chr1:173887777:173887878:+|3pUTR|ENSG00000185278|unk|FALSE|unique (ssRNA)", "RNA": "GGGAGUUCUACAGUCCGACGAUCAAAGAGAUUUGGCAGAGGGACAGGUUGUACCUGCACUGGUGAACCAUCUGUGAGAAUGUUAGUCAUGUGCUCCUUUCCUGAGAUUGCUUUGUGGUAUGUGAAAAGGUGGGUAGAAAAGAACAACAGAGGAUUGAGCAUCA"}, "B22": {"name": "chr1:93180074:93180188:-|CDS|ENSG00000117500|unk|FALSE|bound_elsewhere (ssRNA)", "RNA": "GGGAGUUCUACAGUCCGACGAUCCUGGCCGCUCUGCCUCCGGUGCUGCUGCCUGGGGCGGCCGGCUUCACACCUUCCCUCGAUAGCGACUUCACCUUUACCCUUCCCGCCGGCCAGAAGGAGUGCUUCUACCAGCCCAUGCCCCAACAGAGGAUUGAGCAUCA"}},
  "note": "In all, about 5,800 sequences were measured (“enrichment r”: median about 0.68, highest 2% from about 11 on). These entries were drawn from the full list.",
  "data": [
    {"molecular_target": "T1, UNK ZnF1-6 (called full-length) (human, UniProt Q9C0B0 30-357)", "T1 sequence": "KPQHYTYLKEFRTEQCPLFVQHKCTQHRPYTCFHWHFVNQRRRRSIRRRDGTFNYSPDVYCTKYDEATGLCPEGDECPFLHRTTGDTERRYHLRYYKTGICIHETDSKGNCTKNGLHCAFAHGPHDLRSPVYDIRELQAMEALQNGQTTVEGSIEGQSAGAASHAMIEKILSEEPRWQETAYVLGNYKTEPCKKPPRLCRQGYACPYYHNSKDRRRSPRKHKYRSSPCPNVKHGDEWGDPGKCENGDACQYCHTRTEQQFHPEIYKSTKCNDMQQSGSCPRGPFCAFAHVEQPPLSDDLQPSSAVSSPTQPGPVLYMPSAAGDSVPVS", "assay": "nsRBNS (natural sequence RNA bind-n-seq); RBNS binding buffer (assumed for nsRBNS): 25 mM Tris pH 7.5, 150 mM KCl, 3 mM MgCl2, 0.01% Triton X-100, 500 ug/ml BSA, 20 U/ml SUPERase-In, 4 C; UNK is unkempt and MSI1 is Musashi-1; names of the RNAs are library labels; protein concentration not given here; high values mean tight binding", "units": {"binding signal": "enrichment R"}, "values": [
      {"binder": "B1", "binding signal": 0.311},
      {"binder": "B2", "binding signal": 0.528},
      {"binder": "B3", "binding signal": 0.473},
      {"binder": "B4", "binding signal": 0.655},
      {"binder": "B5", "binding signal": 0.806},
      {"binder": "B6", "binding signal": 0.559},
      {"binder": "B7", "binding signal": 0.472},
      {"binder": "B8", "binding signal": 0.818},
      {"binder": "B9", "binding signal": 1.09},
      {"binder": "B10", "binding signal": 1.37},
      {"binder": "B11", "binding signal": 0.714},
      {"binder": "B12", "binding signal": 0.747},
      {"binder": "B13", "binding signal": 0.244},
      {"binder": "B14", "binding signal": 0.435},
      {"binder": "B15", "binding signal": 0.67},
      {"binder": "B16", "binding signal": 0.567},
      {"binder": "B17", "binding signal": 0.375},
      {"binder": "B18", "binding signal": 1.02},
      {"binder": "B19", "binding signal": 0.87},
      {"binder": "B20", "binding signal": 1.14},
      {"binder": "B21", "binding signal": 0.823},
      {"binder": "B22", "binding signal": 1.1}
    ]}
  ]
}
